Rows were chosen to be rich in hits. Some 4.5% of all compounds tested hit in one or more screens of this group.
Efflux pump inh: inhibitors of Candida efflux pumps in yeast, primary screen, S. cerevisiae, Nile Red, multiplex; S. cerevisiae Candida pump triplex; inhibition, % at 10 µM; actives 0.44% (n = 330,000); AID 485275, 2010;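 active means plate passing quality check with inhibition over a set limit, or well fluorescence over plate mean plus 4 SD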;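 further: Nile Red retained in pooled yeast measured as flow cytometry median fluorescence; 0% = buffer negative control and 100% = Enniatin B positive control; higher means more Nile Red kept so more efflux inhibition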
ALR inh: inhibitors of human ALR sulfhydryl oxidase, primary screen, biochemical, H2O2 detection, HRP-luminol luminescence, single point; AID 485317, 2010; FAD-linked sulfhydryl oxidase ALR (Homo sapiens), P55789; purified ALR, DTT oxidation; inhibition, % (no concentration beside the values); actives 3.8% (n = 290,000);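 active means mean replicate inhibition above about 79%, with every replicate also reaching it, limit read from the data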
Target sequence (P55789 whole entry, looked up): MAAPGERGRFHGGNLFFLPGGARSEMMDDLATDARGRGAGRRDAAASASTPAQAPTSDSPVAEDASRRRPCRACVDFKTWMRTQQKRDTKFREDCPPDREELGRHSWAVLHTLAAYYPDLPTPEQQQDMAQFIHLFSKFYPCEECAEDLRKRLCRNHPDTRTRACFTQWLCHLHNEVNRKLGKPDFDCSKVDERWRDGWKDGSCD
HDAC3 inhib: HDAC3 deacetylase inhibitors, primary screen, biochemical, fluorescence, cell-free homogeneous | Histone deacetylase 3 (Homo sapiens), O15379 | recombinant HDAC3, fluorogenic peptide/trypsin coupled | inhibition, % at 8.3 µM | actives 0.15% (n = 320,000); in the data active means inhibition above about 26%, passing the limit was not always enough
Rce1 inhib: yeast Rce1p protease inhibitors, primary screen, biochemical, fluorescence, cell-free homogeneous; CAAX prenyl protease 2 (Saccharomyces cerevisiae (strain ATCC 204508 / S288c)), Q03530; yeast membranes, quenched prenylated peptide cleavage fluorescence; calls only; actives 0.27% (n = 290,000); AID 2563, 2010;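 active means fall in fluorescence gain of 50% or more versus controls, with final raw signal at or below 3038400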;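 further: plate controls were neutral control wells for no effect and wells lacking membranes for full effect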
GRK2 inh: compounds blocking aptamer binding on GRK2 – biochemical, human GRK2, bead flow cytometry, HTS, primary screen | AID 488847, 2010 | FAM-aptamer displacement from GRK2 | actives 0.59% (n = 330,000) | Beta-adrenergic receptor kinase 1 (Homo sapiens), P25098 | inhibition of aptamer binding, % at 10 µM;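 active means inhibition of aptamer binding above 40%, roughly 3 SD of noise, on plates passing a quality check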;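 further: median bead fluorescence of bound FAM aptamer so fluorescent compounds give negative values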
Rtt109 Vps75: inhibitors of C. albicans Rtt109/Vps75 HAT, primary screen, biochemical, ThioGlo CoA-SH fluorescence, plate reader; Histone acetyltransferase RTT109 (Candida albicans (strain SC5314 / ATCC MYA-2876)), …; purified Rtt109/Vps75, 4 h; inhibition, % at 34.9 µM; actives 0.16% (n = 330,000); AID 540336, 2011;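 active means inhibition of at least 50% in every replicate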
GRK2 CP1: GRK2 aptamer-displacing inhibitors, retest, confirmation, biochemical, cherry pick 1, bead flow cytometry; shares compounds with GRK2 inh; bead-bound GRK2, FAM-aptamer displacement; aptamer displacement, % at 10 µM; actives 4% (n = 2,000); AID 504451, 2011;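 active means aptamer displacement above 40%, near three times the noise of non-fluorescent compounds, on plates passing quality checks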;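 further: negative values mostly reflect intrinsic compound fluorescence rather than true enhancement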
FAM quench CP1: counter-screen for GRK2 aptamer inhibitors: fluorescent aptamer quenchers | shares compounds with GRK2 inh | Carboxyfluorescein RNA aptamer on beads, flow cytometry quenching; hits give low values | fluorescence response (% of DMSO), % at 10 µM | AID 504580 | 2,000 tested, under 10 active;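 active means compounds that quench the bead-bound fluorescent RNA probe, cutting fluorescence to under half of the solvent control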;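 further: counterscreen run without GRK2 so only probe quenching by compound is measured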
GRK2 CP2: GRK2 aptamer-displacing inhibitors, hit retest, confirmation, biochemical, cherry pick 2, bead flow cytometry; bead-bound GRK2, FAM-aptamer displacement; 360 tested, under 10 active; inhibition of aptamer binding, % at 10 µM; shares compounds with GRK2 inh;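 active means inhibition of aptamer binding above 40%, about triple the noise seen with nonglowing compounds, on plates passing quality control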;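 further: negative values mostly come from compounds that fluoresce themselves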
FAM quench CP2: aptamer fluorescence quenching in GRK2 counter-screen | 360 tested, under 10 active | carboxyfluorescein RNA aptamer beads, flow cytometry quenching; hits give low values | fluorescence response vs DMSO, % at 10 µM | shares compounds with GRK2 inh;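 active means response vs DMSO under 50%, meaning signal dropped by over half, treated as fluorescence quencher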;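 further: labelled aptamer on streptavidin beads without GRK2 as a quench counter-screen; 100% = bead fluorescence of DMSO wells and lower means quenching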
Starred values were filed as active, the others as inactive; i = inactive; ? = inconclusive; . = not tested or not shown; + = active, no number.

SMILES	Efflux pump inh	ALR inh	HDAC3 inhib	Rce1 inhib	GRK2 inh	Rtt109 Vps75	GRK2 CP1	FAM quench CP1	GRK2 CP2	FAM quench CP2
C[C@H]1CN=C(N(C)C)N1CCCC1CCCC1	0	.	2	.	42*	1	-5	100	.	.
CCOc1ccc(N2CC(C(=O)Nc3nnc(CC)s3)CC2=O)cc1 (centres undefined)	0	36	1	i	0	6	.	.	.	.
O=C(CCCCCN1C(=O)[C@@H]2Cc3ccccc3CN2C1=O)Nc1cccc(F)c1	0	-1	-3	i	0	-10	3	96	.	.
Cc1ccc(C(=O)Nc2cccc(C(F)(F)F)c2)cc1NC(=O)c1csc(-c2ccncc2)n1	0	4	-8	i	0	-1	2	96	.	.
Nc1nc(SCC(=O)N2CCN(c3ccccc3)CC2)n[nH]1	-1	63	3	i	0	-2	.	.	.	.
CC(C)(C)c1ccc(C(=O)N2CCNCC2)cc1	0	-5	2	i	65*	1	3	103	.	.
COc1ccc(NC(=O)CSc2nn3c(=O)c(C)nnc3s2)cc1	0	65	0	i	0	-16	.	.	.	.
COc1ccc(C(=O)Nc2cccc(C(=O)NCc3ccccc3)c2)cc1	0	.	-3	i	0	-1	2	100	.	.
O=C(/C=C/c1ccccc1)N1CCC(N2CCC(C(=O)N3CCOCC3)CC2)CC1	-1	3	-5	i	1	-1	.	.	.	.
COc1ccc([C@@H]2CC(=O)c3c(O)cc(O)cc3O2)cc1O	0	3	5	.	1	1	.	.	.	.
O=c1c(O)cccc2cc(O)c(O)c(O)c12	0	100*	4	i	100*	?	30	91	.	.
NC(=O)Cn1cc(/C=N/NC(=O)c2ccc(Cn3cc(Cl)cn3)o2)c(-c2ccccc2)n1	0	-12	4	i	0	-2	.	.	.	.
CC(CC(=O)Nc1ccc(Br)cc1F)S(=O)(=O)c1ccc2c(c1)NC(=O)CO2 (centres undefined)	0	-6	-4	i	0	-4	.	.	-8	102
O=C(Nc1ccncc1)c1cccc2ccccc12	0	-19	1	i	49*	1	0	94	.	.
Clc1ccc2c(N/N=C/c3ccccc3Br)ccnc2c1	-2	-1	4	i	0	-4	.	.	.	.
OC(COc1ccc(C2C=CCC2)cc1)CN1CCCCC1 (centres undefined)	0	-11	2	i	62*	0	-75	105	.	.
COCCN1C(=O)/C(=C/c2ccc(N3CCCC3)cc2)SC1=S	0	-7	15	i	57*	.	-17	142	.	.
O=[N+]([O-])c1ccccc1/C=N/Nc1nc(N2CCCC2)nc(N2CCCC2)n1	0	?	-4	i	59*	0	0	91	.	.
